Measured values published in the supplement of paper PMC3334620.
The full ranking holds about 33,000 sequences; the median of “E-score (-0.5 to 0.5)” is about -0.016, and the highest 2% start at about 0.3. Many of the other results were omitted from the sample, so the highest values are more common in it than they were.

These sequences were tested against T1, Yer184c (UniProt P39961) (assay: PBM E-score (8-mer binding enrichment) (E-score (-0.5 to 0.5)); higher = stronger / more preferred TF binding). Conditions: protein concentration: 100 nM; construct: GST-full length.
T1 sequence: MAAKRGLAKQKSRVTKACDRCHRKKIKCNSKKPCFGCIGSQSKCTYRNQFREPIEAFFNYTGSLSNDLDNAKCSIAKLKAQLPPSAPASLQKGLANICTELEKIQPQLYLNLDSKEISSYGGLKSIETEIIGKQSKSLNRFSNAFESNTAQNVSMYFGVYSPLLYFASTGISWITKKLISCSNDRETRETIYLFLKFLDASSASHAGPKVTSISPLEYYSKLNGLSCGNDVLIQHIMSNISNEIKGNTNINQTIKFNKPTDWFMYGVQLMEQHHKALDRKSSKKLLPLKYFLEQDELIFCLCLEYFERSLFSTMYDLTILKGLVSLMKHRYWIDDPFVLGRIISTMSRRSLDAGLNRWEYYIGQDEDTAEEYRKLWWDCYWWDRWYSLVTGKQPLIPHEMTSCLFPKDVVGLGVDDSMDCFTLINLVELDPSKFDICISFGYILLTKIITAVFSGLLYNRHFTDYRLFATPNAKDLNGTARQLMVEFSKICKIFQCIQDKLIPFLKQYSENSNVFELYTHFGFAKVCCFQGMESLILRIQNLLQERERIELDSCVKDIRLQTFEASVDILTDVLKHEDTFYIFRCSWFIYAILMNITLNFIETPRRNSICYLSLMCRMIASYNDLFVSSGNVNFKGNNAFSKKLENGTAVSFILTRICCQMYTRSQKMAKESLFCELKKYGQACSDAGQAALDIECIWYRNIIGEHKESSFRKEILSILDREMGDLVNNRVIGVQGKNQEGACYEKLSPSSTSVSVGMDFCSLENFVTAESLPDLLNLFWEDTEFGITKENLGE
Description: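 Universal 'all 10-mer' protein binding microarrays (Agilent AMADID 015681) probed with GST-tagged S. cerevisiae TFs (full-length or DBD) made by in vitro transcription/translation (PURExpress), about 100-200 nM. Bound TF was detected with fluorescent anti-GST. Each ungapped 8-mer (which stands for itself and its reverse complement) is scored by the PBM enrichment score (E-score), a modified Wilcoxon-Mann-Whitney statistic from -0.5 to +0.5, computed with the Universal PBM Analysis Suite. Scale: above 0.35 generally sequence-specific binding.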

| Sequence | PBM E-score |
| --- | --- |
| CTGGCTGC | -0.198 |
| AGTTCGAT | -0.0396 |
| ATACTCGA | -0.0376 |
| ACTTCTAG | -0.28 |
| GCTGCACA | -0.159 |
| ACGCCGCG | 0.0694 |
| AACGGGAA | 0.25 |
| CGCTGCAA | 0.0112 |
| AGGCCGGC | 0.265 |
| CGCCATTC | 0.0678 |
| CATGCCCG | 0.0955 |
| GTCTCGGA | 0.227 |
| CCTGGGCA | -0.276 |
| ACCCCGGA | 0.142 |
| CTTCCTGC | -0.314 |
| ATCTCCGA | 0.36 |
| TACTAGTA | 0.338 |
| TATTCGGA | 0.356 |
| CGTCCGGC | 0.296 |
| AAAATTAA | 0.168 |
| ACCTTGAG | -0.0404 |
| CAATGCAG | -0.0658 |
| ATTTATCA | 0.258 |
| CCCGGCCA | 0.209 |
| AATTCGGA | 0.343 |

| Sequence | PBM E-score |
| --- | --- |
| GACGGAAA | 0.213 |
| GAATGCTC | -0.157 |
| ATTGTTCC | 0.267 |
| AAACGGTA | 0.163 |
| GTCGAGAA | -0.0535 |
| GGGAAATA | 0.0562 |
| CACCGGCC | 0.177 |
| AGCTCCAG | -0.151 |
| ATCTCGGG | 0.219 |
| CACTAGGC | -0.175 |
| CAGTGGAC | -0.0743 |
| ACGGAATG | 0.167 |
| CAGATCCG | 0.317 |
| ACCGGCGA | 0.284 |
| GTTTGCTA | 0.0684 |
| CCCCGGAG | 0.135 |
| ACGCCGGA | 0.227 |
| ATATCTTG | 0.0464 |
| GATCTTTA | 0.106 |
| CTACATAG | 0.0225 |
| CTGCCGTA | -0.00407 |
| ACTTATAA | 0.221 |
| AGCCCTCC | -0.201 |
| GGTATAAA | 0.16 |
| CCATCTTC | 0.173 |

| Sequence | PBM E-score |
| --- | --- |
| AGCCCGTA | -0.276 |
| AGAGCTCA | -0.142 |
| ATCATTAA | 0.307 |
| TGGCCGAA | 0.295 |
| ACCGAGCA | 0.225 |
| CCTAAAGG | -0.122 |
| ATTTCCCC | -0.166 |
| GGGAAAAA | 0.123 |
| AGCATATG | -0.242 |
| CCCACAGA | -0.227 |
| AAGCGCTT | 0.306 |
| CTAGGAGA | -0.0687 |
| CCGAACTC | 0.246 |
| TTACGGAA | 0.355 |
| AGGCCGGA | 0.247 |
| CAAGAGGA | -0.0179 |
| ACTCTCGA | -0.0924 |
| GCGGACCA | 0.243 |
| CGGGGGGA | -0.373 |
| ATTTCCCA | 0.107 |
| AAACTGTC | -0.133 |
| AGTTCCTG | -0.18 |
| ACCGAAAC | 0.264 |
| CGGCCTTC | 0.33 |
| CGTAAGTC | -0.00193 |

| Sequence | PBM E-score |
| --- | --- |
| GATCCGCC | 0.0797 |
| TCCTGCAA | -0.0596 |
| GATCCAAA | 0.196 |
| AGTATCCC | -0.0953 |
| GTGACATA | 0.121 |
| CGAAATAA | 0.255 |
| GAACCTCC | -0.0558 |
| AATATTCC | 0.342 |
| ACCGAAGC | 0.1 |
| CTAGAGTA | -0.0589 |
| AGTCCGAC | -0.14 |
| ATTCCGGA | 0.436 |
| TATAATAA | 0.324 |
| ATATACCC | 0.021 |
| ATCGGACA | 0.303 |
| CAAGTGCC | -0.126 |
| GGTCGGCA | 0.112 |
| ACCGAACC | 0.0575 |
| AGGGGCAT | -0.358 |
| TTGGAAAA | 0.134 |
| GCGGACAA | 0.298 |
| CGCTAATC | -0.0149 |
| AATGCTCG | -0.0329 |
| CAATTGCG | -0.0249 |
| GTCGCGAC | 0.315 |

| Sequence | PBM E-score |
| --- | --- |
| CGGGCCCA | 0.0473 |
| CTCTAGTC | -0.244 |
| GTCGCCTA | -0.157 |
| ACTGCCTC | -0.229 |
| GCCGGCCC | 0.343 |
| GTTAGAGA | -0.0529 |
| GATTCCGA | 0.33 |
| GATCTAGC | -0.195 |
| CGGTAGTA | 0.0519 |
| CGGGCCGA | 0.308 |
| ACTTCATA | -0.0295 |
| ACCGAGAC | 0.0458 |
| ACCCGGTA | 0.183 |
| GAAGTAAC | 0.0995 |
| GATGAGCC | -0.0364 |
| ACGGAAAG | 0.231 |
| CCGGGATC | 0.339 |
| GTCTGGCA | -0.16 |
| ACGGCCGA | 0.355 |
| CCACAGTC | -0.3 |
| CTCGGAAC | 0.358 |
| CCGGGATA | 0.315 |
| AGGATCAA | 0.14 |
| GCAGGACA | 0.11 |
| AGCCGGCG | 0.372 |

| Sequence | PBM E-score |
| --- | --- |
| GGGCAGGA | -0.269 |
| ATTTTCCG | 0.4 |
| AACGCCTG | -0.104 |
| AAATGATA | 0.162 |
| ATCCGGAT | 0.442 |
| CGATACAC | -0.00964 |
| CCTTAAGG | -0.0623 |
| GCCGGATA | 0.354 |
| AATTTATG | 0.307 |
| AACCGGGA | 0.188 |
| CTGAAATC | 0.0356 |
| CCGGCGGC | 0.291 |
| CCGCGGAG | 0.333 |
| AGGTAAAG | 0.106 |
| CCGCCGTA | 0.075 |
| CCGGAAAC | 0.396 |
| CTTGGTCC | 0.0693 |
| AATGCCTA | -0.0279 |
| CTATATCC | -0.119 |
| GGCCGGGA | 0.292 |
| GGAGTGCC | 0.0423 |
| CCCCGAAC | -0.00623 |
| CGGCTAGC | 0.24 |
| CCCGCCGA | 0.193 |
| GGTTCGGA | 0.281 |

| Sequence | PBM E-score |
| --- | --- |
| ATCGCAGA | -0.132 |
| ACCGGACA | 0.122 |
| GTTTAAAA | 0.162 |
| CCCGCGGA | 0.257 |
| CGGAACCA | 0.338 |
| GCCGGAAA | 0.426 |
| AGGCCTTC | -0.0978 |
| ACGCAATA | 0.135 |
| GATTCCCA | -0.0287 |
| ACTAACTC | -0.00452 |
| AAGCCGAT | 0.356 |
| ACGGCTCG | 0.21 |
| GTCCCACA | 0.00972 |
| TAACGGAA | 0.298 |
| ATGGCGTA | -0.111 |
| GGGTAAAA | 0.143 |
| GATTGAGC | 0.109 |
| ATGCTGGG | -0.0916 |
| GTGGCCAA | -0.156 |
| AACTGGGA | -0.151 |
| AAAAACAG | 0.115 |
| AAATTCCA | 0.216 |
